RE007 growth inh – qHTS Assay for Inhibitors of the HIV-1 protein Vpr; S. pombe RE007 Vpr strain, BacTiter-Glo ATP luminescence, 24 h; Potency, µM (titrated, usually from 92.2 µM), most hits filed as inhibitors; 360,000 compounds, 0.21% hits; active means well fitted falling curve with a large enough effect; inconclusive means small, poorly fitted or top-dose-only effect; inactive means no such curve, though single readings can be large or run the other way; further: nearly all actives have a fitted effect of over 50% in size
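Fission yeast strain RE007, carrying one chromosomally integrated HIV-1 vpr copy, was seeded at OD 0.01 in PMG+AL medium with 23 nL pinned compound. After 24 h at 30 °C and 99% humidity, viability was read by BacTiter-Glo luminescence.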
HCV inh – qHTS Assay for Inhibitors of Hepatitis C Virus (HCV); Huh7.5.1 HCVcc-Cre infection, luciferase reporter, 44 h; Potency, µM (top dose mostly 41.8 µM), actives largely listed as inhibitors; 340,000 compounds, 3.4% hits; AID 651820, 2012
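Infectious HCV cell culture screen: compound-treated cells (1,000/well, pre-plated 4 h) are infected with HCVcc-Cre at roughly 0.5 moi and grown 44 h. Infection is quantified by luciferase signal after 15 min substrate incubation at room temperature.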
LASV entry inh – qHTS for Inhibitors of binding or entry into cells for Lassa Virus. Potency, µM (titrated, usually from 37.9 µM), most hits filed as inhibitors. AID 540256, 2011. 300,000 compounds, 1.2% hits. Lassa virus pseudotype entry inhibition, cell reporter; calls by dose curve; tested in HEK293 cells; further: nearly all actives have a fitted effect of over 50% in size
Sm TGR inh – qHTS Assay for the Inhibitors of Schistosoma Mansoni Peroxiredoxins; purified TGR, DTNB reduction, TNB absorbance 405 nm; 360,000 compounds, 3% hits; Schistosoma mansoni thioredoxin glutathione reductase (TGR), Q962Y6; Potency, µM (titrated, usually from 114 µM), hits mostly inhibitors; further: nearly all actives have a fitted effect of over 60% in size
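TGR 20 nM + NADPH 100 uM (dispensed conc.), cpd preinc 15 min RT; start with NADPH (500 uM addition) then DTNB (15 mM addition). Kinetic TNB absorbance, 405 nm filter. Four-parameter Hill fit across titration.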
MARV entry inh – qHTS for inhibitors of binding or entry into cells for Marburg Virus | Marburg virus pseudotyped entry inhibition, cell reporter | 300,000 compounds, 1.8% hits | Potency, µM (doses to about 37.8 µM), actives largely listed as inhibitors; calls by dose curve; tested in HEK293 cells
FMDV inh – High Throughput Screening for Foot and Mouth Disease Virus Antivirals; FMDV antiviral cell-based qHTS; 410,000 compounds, 1.2% hits; Potency, µM (top dose mostly 57.9 µM), hits mostly inhibitors; AID 1159524, 2015; calls by dose curve; tested in HEK293T cells; further: read-out not given here; nearly all actives have a fitted effect of over 45% in size
A number is an active result; n = inactive; u = inconclusive; x = not tested or not shown; ! = a repeat was not active; [ ] = remark or other dose. Most compounds without a hit are left out; they make up all but 7.2% or so of the library. Unless noted, the call rests on the fitted dose curve; in most records, active means well fitted curve in the direction sought with a large enough effect; inconclusive means small, poorly fitted or top-dose-only effect, or another doubt; inactive means no such curve, though single readings can be large; an effect the other way counts as inactive or inconclusive.

SMILES | RE007 growth inh | HCV inh | LASV entry inh | Sm TGR inh | MARV entry inh | FMDV inh
Cc1c(C(=O)Nc2ccc3c(c2)OCCO3)sc2nc(-c3ccccc3)cn12 | n | 2.5µM | u | n | u | 16µM
COc1ccccc1Cn1c(-c2ccco2)nc2nc3ccccc3nc21 | n | n | u | x | n | n
COC(=O)C/C=C/[C@@H](C)[C@@H](Cc1ccccc1Br)OC | x | x | x | x | n | x
CCCc1nnc(NC(=O)Cc2coc3c(C)c(C)ccc23)s1 | x | x | n | n | n | n
CN(C(=O)c1ccco1)c1nc2c(s1)CCCC2 | u | n | 6.3µM | n | u | n
COCC(=O)Nc1cc(C(=O)N2CCc3sccc3C2)c2c(c1)nc(-c1ccncc1)n2C | x | x | x | x | x | n
O=C(O)C1=C[C@H](c2ccc(Br)cc2)C[C@H](OCc2ccc(CO)cc2)O1 | n | n | x | 32µM | x | n
Cc1cc(C)c2c(CC(=O)N3CCN(c4cccc(Cl)c4)CC3)coc2c1 | x | x | n | n | u | n
Cc1nn(-c2ccccc2)c(C)c1C(=O)OCC(=O)NC12CC3CC(CC(C3)C1)C2 | n | n | u | n | n | n
N/N=C1\CCCc2c1[nH]c1ccc([N+](=O)[O-])cc21 | n | n | n | u | n | n
C[c-]1[c-](C)[c-](C)[c-](C)[c-]1C.[Fe].c1cc2nccc(N3CCCC3)[c-]2c1 (stereo unspecified) | n | u | x | 3.16µM! | x | n
Cc1c(C(=O)NCc2nccs2)cnn1-c1ncc2c(n1)-c1ccccc1CC2 | x | x | x | x | x | n
CCOC(=O)C1CCN(C2CC(=O)N(c3ccc(OCC)cc3)C2=O)CC1 (stereo unspecified) | 17.8µM | n | n | 50.1µM | n | n
C[C@H](NC(=O)[C@@H]1CCCN1C(=O)[C@@H]1CCCN1C(=O)c1cccs1)c1ccccc1 | n | x | x | x | x | n
O=C1C=CC(=Nc2cccc3c2C(=O)c2ccccc2-3)O1 | n | n | n | x | u | n
O=C1NC(=S)NC1=Cc1ccco1 | n | n | u | x | n | n
CCCCCCCC(=O)OC[C@H](CO)OC(=O)CCCCCCC | x | x | x | x | x | n[6.7 µM]
Cc1ccc(/C=C2\SC(=S)N(CC3CCCO3)C2=O)o1 (stereo unspecified) | n | n | n | 4µM | n | n
CCC(CC)C(=O)OCC(=O)Nc1ccc(S(=O)(=O)N2CCOCC2)cc1OC | n | n | n | n | n | n
Cc1cccc(CCN2C(Nc3ccccc3)=NC[C@@H]2CC(C)C)c1 | n | 2.8µM | x | n | x | u
COC(=O)c1sccc1NC(=O)c1ccncc1 | n | n | n | n | 0.1µM | n
COc1cccc(/C=C/C(=O)NCc2ccc(S(N)(=O)=O)cc2)c1 | n | 10µM | n | n | n | n
C=CCOc1ccc(C2/C(=C(\O)c3ccc4c(c3)CC(C)O4)C(=O)C(=O)N2CCN2CCOCC2)cc1OCC (stereo unspecified) | n | n | x | 40µM | x | n
COc1ccc(CCNC(=O)CSc2cn(CCNC(=O)c3ccc(OC)c(OC)c3)c3ccccc23)cc1OC | x | x | n | n | u | n
COc1ccc(S(=O)(=O)N2CCCCCC2)cc1NC(=O)CCCOc1ccccc1 | n | 13µM | x | n | x | n
COc1ccc(OC)c(-c2csc(NC(=O)Cc3ccccc3)n2)c1 | n | u | u | n | u | n
CCOc1ccc2nc(NC(=O)c3cccc(-c4cc5ccccc5oc4=O)c3)sc2c1 | n | u | n | n | u | n
Cc1c(C(=O)NCc2ccco2)sc2nc(-c3ccccc3)cn12 | n | 10µM | x | n | x | n
Oc1ccccc1CNCCCNCc1ccccc1O | n | 2.8µM | u | n | u | n
O=C(CCl)N(c1ccccc1)C1CCS(=O)(=O)C1 (stereo unspecified) | x | 22µM | u | 22µM | u | u
